Experimental data reported in PubChem BioAssay (NCI).
The panel holds about 83,000 compounds, 20% with a hit somewhere; the sample as a whole holds those more often.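 Results are percent growth after 48 hours of single-concentration exposure. 100 means growth as in untreated cells, lower positive values show inhibition; negative values down to -100 show cell death.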 Activity calls are given as the source filed them. The calls were made as follows: active = growth percent below 10; inactive = the rest.

These compounds were tested on MDA-MB-468 breast (assay: NCI-60 one-dose screen, 48 h (100 = growth as untreated, 0 = no growth, -100 = all killed)). Conditions: 10 µM unless noted.
With Cn1cc(-c2nc(-c3c[nH]c4ncccc34)cs2)c2cccnc21 the growth was -6.43% (active).
In the case of C[C@@H](NC(=O)[C@@H](CC(=O)N1CCC(N2CCCCC2)CC1)N1C(=O)[C@@H](N2C(=O)OC[C@@H]2c2ccccc2)[C@H]1/C=C/c1cccc(Cl)c1)c1ccccc1, the growth was 1.45% (active).
O=C(NCCNc1nccc(-c2c(-c3cccc(O)c3)nc3sccn23)n1)c1ccccc1 was tested, and the growth was 54.7% (inactive).
For Cc1nnc(/N=C2\NC(=O)/C(=C/c3ccc(N(C)C)cc3)S2)s1, the growth was 87.2% (inactive).
For Cc1ccc(C2CC(c3ccc(Nc4nc(NCCO)nc(NCCO)n4)cc3)=NN2c2ccc(Cl)cc2)cc1 (stereo unspecified), the growth was 73.2% (inactive).
CC1=CC2C(C(O)CC3(C)C2CC(C)C32OCOC23COCO3)C2(C)C/C(=C/O)C(=O)C=C12 (stereo unspecified) was tested, and the growth was -16.2% (active).
In the case of COc1cccc(Nc2ncnn3ccc(CN4CC[C@@H](N)[C@H](O)C4)c23)c1, the growth was -42.4% (active).
O=C(CCCl)OCCOc1ccccc1 was tested, and the growth was 107% (inactive).
With Cc1ccc(-c2nc(SCC(=O)N3CCN(c4cc5c(cc4F)c(=O)c(C(=O)O)cn5C4CC4)CC3)nc(Cl)c2C#N)cc1 the growth was 95% (inactive).
O=c1c2cccc3c(Nc4ccc(Br)cn4)ccc(c32)c2nc3ccccc3n12 was tested, and the growth was -64.7% (active).
With CC(=O)O[C@H]1CC[C@]2(C)[C@H]3CC=C4[C@@H]5CC(C)(C)CC[C@]5(C(=O)NCCNCCN)CC[C@@]4(C)[C@]3(C)CC[C@H]2C1(C)C the growth was -78.2% (active).
COc1cc(/C=N/NC(=O)c2ccccc2Nc2cccc(C(F)(F)F)c2)ccc1O was tested, and the growth was 28.3% (inactive).
With Cc1[nH]nc2c1C(c1cnn(C)c1)C(C#N)=C(N)O2 (stereo unspecified) the growth was 92.4% (inactive).
With Cn1c(=O)c2[nH]c(SC/C(=N/O)c3ccc(Br)cc3)nc2n(C)c1=O the growth was 47.1% (inactive).
In the case of COc1ccc(OC)c(-c2cc(-c3ccc(Cl)cc3)c3c(N)c(C(=O)c4ccc(Cl)cc4)sc3n2)c1, the growth was 117% (inactive).
For N[C@@H]1CCC[C@H]1NCCCCN1C(=O)c2cccc3cc([N+](=O)[O-])cc(c23)C1=O, the growth was 31.9% (inactive).
In the case of Clc1ccc(-c2nnc(-c3cccc4ccccc34)o2)cc1, the growth was 19.1% (inactive).
COc1ccc2c(c1)C(=O)/C(=C/c1ccc([N+](=O)[O-])o1)O2 was tested, and the growth was -49.4% (active).
With Cn1cc(-c2nnc(-c3cn(C)c4ncc(Br)cc34)o2)c2ccccc21 the growth was 39.3% (inactive).
In the case of C#Cc1nc(/C=C/C(=O)NO)cs1, the growth was 51.7% (inactive).
In the case of COc1cc(/C=C/C(=O)c2ccc(NC(=O)CSc3nnc(-c4ccc5nc(-c6ccccc6)[nH]c5c4)o3)cc2)cc(OC)c1OC, the growth was 94.9% (inactive).
With COc1ccc(-c2cc(-c3c(C)oc4cc5occc5c(OC)c4c3=O)nc(N)c2C#N)cc1OC the growth was 76.2% (inactive).
In the case of Cc1ccccc1NC(=O)Nc1nc2ccc([N+](=O)[O-])cc2s1, the growth was -3.68% (active).
With C=CC(=O)Nc1cccc(-c2nc(SC)nc(NCc3ccccc3)c2C#N)c1 the growth was 52.1% (inactive).
With Cn1ccnc1C(=O)/C=C/c1ccc(C(=O)Nc2ccc(NC(=O)CCNC(=O)c3csc(Br)n3)cc2)cc1 the growth was 48.4% (inactive).
c1ccc2nc(Cn3c[n+](Cc4ccc5ccccc5n4)c4ccccc43)ccc2c1 was tested, and the growth was -19.3% (active).
